Results from the supplement of paper PMC7411054.
Counter-ions that a name gives are not always drawn.

Legend:
Assay in all cases: lowest phenotypically active concentration; higher = less potent
Settings in all cases: treatment time: 24 h
HepG2-ACTB-RAB5A = system: HepG2-ACTB-RAB5A
Outline: (§1)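 Cells from fifteen gene-edited reporter lines (A549, HepG2 and WPMY1) were treated for 24 h at 0.3, 1, 3 or 9 µM and imaged live, four wells per condition. Features were normalised per well to solvent control wells. A condition deviated if ≥3 of 4 wells passed the 95th percentile of control Euclidean distances and was reproducible if its median replicate Pearson correlation beat the 95th percentile of non-replicates; phenotypic activity needed both.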

HepG2-CANX-COX4 = system: HepG2-CANX-COX4
Outline: as §1

HepG2-GM130-SQSTM1 = system: HepG2-GM130-SQSTM1
Outline: as §1

HepG2-TP53BP1-CLTA = system: HepG2-TP53BP1-CLTA
Outline: as §1

HepG2-TUBA1B-RELA = system: HepG2-TUBA1B-RELA
Outline: as §1

WPMY1-ACTB-RAB5A = system: WPMY1-ACTB-RAB5A
Outline: as §1

WPMY1-CANX-COX4 = system: WPMY1-CANX-COX4
Outline: as §1

WPMY1-GM130-SQSTM1 = system: WPMY1-GM130-SQSTM1
Outline: as §1

WPMY1-TP53BP1-CLTA = system: WPMY1-TP53BP1-CLTA
Outline: as §1

WPMY1-TUBA1B-RELA = system: WPMY1-TUBA1B-RELA
Outline: as §1

Measured: lowest phenotypically active concentration

CC(C)n1nc(-c2cc3cc(O)ccc3[nH]2)c2c(N)ncnc21
3 µM: HepG2-TP53BP1-CLTA | WPMY1-TUBA1B-RELA
≤ 0.3 µM: HepG2-CANX-COX4 | HepG2-GM130-SQSTM1
1 µM: all other assays above

C=CC(=O)Nc1cccc(CN2C(=O)N(c3c(Cl)c(OC)cc(OC)c3Cl)Cc3cnc(NCCCCN(CC)CC)nc32)c1 [FIIN 1 hydrochloride]
1 µM: WPMY1-CANX-COX4 | WPMY1-TUBA1B-RELA
3 µM: HepG2-CANX-COX4
≤ 0.3 µM: all other assays above

Cc1cc(Nc2ncc3c(n2)N(C)C(=O)N(c2cc(NC(=O)c4cccc(C(F)(F)F)c4)ccc2C)C3)n(C)n1 [Pluripotin]
1 µM: WPMY1-CANX-COX4 | WPMY1-TP53BP1-CLTA | WPMY1-TUBA1B-RELA
≤ 0.3 µM: all other assays above

Cc1ccc2nc(NCCN)c3ncc(C)n3c2c1
3 µM: all assays above

CC1=C(C(=O)Nc2cc3cn[nH]c3cc2F)C(c2ccc(C(F)(F)F)cc2)CC(=O)N1 (stereo not given)
3 µM: WPMY1-TP53BP1-CLTA
≤ 0.3 µM: all other assays above

CN1c2ccccc2C(=O)N2CCc3c([nH]c4ccccc34)[C@H]21 [Evodiamine]
3 µM: HepG2-CANX-COX4 | HepG2-GM130-SQSTM1 | HepG2-TP53BP1-CLTA | HepG2-TUBA1B-RELA
1 µM: all other assays above

Clc1ccc(N/N=C(\c2ccccc2)c2ccccn2)nc1
≤ 0.3 µM: HepG2-ACTB-RAB5A | HepG2-CANX-COX4 | HepG2-TP53BP1-CLTA | HepG2-TUBA1B-RELA
1 µM: all other assays above

O=C(Nc1c[nH]nc1-c1nc2cc(CN3CCOCC3)ccc2[nH]1)NC1CC1
≤ 0.3 µM: all assays above

CC[C@H](CO)Nc1nc(NCc2ccc(-c3ccccn3)cc2)c2ncn(C(C)C)c2n1
≤ 0.3 µM: all assays above

O=C(Nc1ccc(-c2ccnc(Nc3ccc(N4CCOCC4)cc3)n2)cc1)[C@@H]1CCCN1
9 µM: HepG2-TP53BP1-CLTA
3 µM: all other assays above

O=C(CCCCCCC(=O)Nc1ccccc1)NO
3 µM: HepG2-TP53BP1-CLTA
≤ 0.3 µM: HepG2-GM130-SQSTM1 | WPMY1-CANX-COX4
1 µM: all other assays above

CO[C@@H]1[C@H](N(C)C(=O)c2ccccc2)C[C@H]2O[C@]1(C)n1c3ccccc3c3c4c(c5c6ccccc6n2c5c31)C(=O)NC4
1 µM: WPMY1-GM130-SQSTM1
≤ 0.3 µM: all other assays above

Cc1n[nH]c2ccc(-c3cncc(OC[C@@H](N)Cc4ccccc4)c3)cc12
≤ 0.3 µM: all assays above

Fc1ccccc1CNCc1ccc(-c2ccnc3[nH]ccc23)cc1 [OXA 06 dihydrochloride]
≤ 0.3 µM: HepG2-GM130-SQSTM1 | WPMY1-CANX-COX4
9 µM: WPMY1-TP53BP1-CLTA
1 µM: all other assays above

COc1cc(N2CCC(N3CCN(C)CC3)CC2)ccc1Nc1ncnc(Nc2ccccc2S(=O)(=O)C(C)C)n1
3 µM: HepG2-CANX-COX4 | WPMY1-CANX-COX4
9 µM: all other assays above

Cc1noc(C)c1-c1cc(O)cc(C(O)c2ccccc2)c1 (stereo not given)
1 µM: WPMY1-GM130-SQSTM1
3 µM: all other assays above

CCc1cccc(CC)c1NC(=O)N1Cc2[nH]nc(NC(=O)c3ccc(N4CCN(C)CC4)cc3)c2C1
1 µM: WPMY1-ACTB-RAB5A | WPMY1-CANX-COX4 | WPMY1-GM130-SQSTM1 | WPMY1-TP53BP1-CLTA | WPMY1-TUBA1B-RELA
≤ 0.3 µM: all other assays above

Clc1ccc(C2(c3ccc(-c4cn[nH]c4)cc3)CCNCC2)cc1
1 µM: WPMY1-TP53BP1-CLTA
≤ 0.3 µM: all other assays above

COc1c(Nc2cc(C)[nH]n2)nc(Sc2ccc(S(=O)(=O)Cc3cccc([N+](=O)[O-])c3F)cc2F)nc1N1CCOCC1 [Centrinone]
9 µM: HepG2-ACTB-RAB5A
1 µM: HepG2-GM130-SQSTM1 | WPMY1-ACTB-RAB5A
3 µM: all other assays above

CC[C@]1(O)C[C@@H]2CN(CCc3c([nH]c4ccccc34)[C@@](C(=O)OC)(c3cc4c(cc3OC)N(C=O)[C@H]3[C@@](O)(C(=O)OC)[C@H](OC(C)=O)[C@]5(CC)C=CCN6CC[C@]43[C@@H]65)C2)C1 [vincristine]
≤ 0.3 µM: all assays above
